Assay results as given in PubChem BioAssay (NCATS).
Several values for one entry are separate records, joined by “and”; a condition that tells them apart may be missing. Equal entries are not always repeated. Results filed as inconclusive are left out. Activity calls are given as the source filed them. Calls come from the whole dose curve; as a rule, active = well fitted curve in the direction sought with a large enough effect; inconclusive = small, poorly fitted or top-dose-only effect, or another doubt; inactive = no such curve, though single readings can be large; an effect the other way counts as inactive or inconclusive.

Key:
[1] = molecular target: Glutathione peroxidase 1 (Homo sapiens) (UniProt P07203); assay: Primary qHTS Assay for Inhibitors of Recombinant Selenoprotein Glutathione Peroxidase 1 (GPX1) (AID 1845191); note: nearly all actives have a fitted effect of over 65% in size; for activity, negative = inhibition: % is set by controls: 0 for no effect and ±100 for the full control effect
Chain of Glutathione peroxidase 1 (Homo sapiens) (P07203 whole entry, looked up): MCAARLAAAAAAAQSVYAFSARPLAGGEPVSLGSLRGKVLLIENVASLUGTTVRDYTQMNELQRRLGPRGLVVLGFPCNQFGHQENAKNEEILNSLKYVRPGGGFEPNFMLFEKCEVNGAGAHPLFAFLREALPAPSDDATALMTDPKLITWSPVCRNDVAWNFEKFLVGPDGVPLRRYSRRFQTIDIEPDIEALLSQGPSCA
In short: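 10 nM GPX1 + cpd, 30 min RT; start w/ 1 mM GSH, 0.5 mM cumene hydroperoxide, 0.5 mM NADPH, 100 nM GR, 0.01% BSA; buffer 50 mM Tris-HCl pH 7.5, 2 mM EDTA, 150 mM NaCl; Fl 340/450, 0 & 15 min.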

[2] = molecular target: Phospholipid hydroperoxide glutathione peroxidase GPX4 (Homo sapiens) (UniProt P36969); assay: Primary qHTS Assay for Inhibitors of Recombinant Selenoprotein Glutathione Peroxidase 4 (GPX4) (AID 1845192); note: nearly all actives have a fitted effect of over 65% in size; note: potency is the fitted concentration of half-maximal effect; for activity change, negative = inhibition: series mostly up to about 50 µM; % is set by controls: 0 for no effect and ±100 for the full control effect
Chain of Phospholipid hydroperoxide glutathione peroxidase GPX4 (Homo sapiens) (P36969 whole entry, looked up): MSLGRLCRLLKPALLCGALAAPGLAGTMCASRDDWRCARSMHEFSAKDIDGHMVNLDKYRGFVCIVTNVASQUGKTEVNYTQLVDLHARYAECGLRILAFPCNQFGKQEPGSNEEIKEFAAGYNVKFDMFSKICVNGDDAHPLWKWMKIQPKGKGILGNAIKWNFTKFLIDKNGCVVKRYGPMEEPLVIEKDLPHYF
In short: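 NADPH consumption, followed by fluorescence at 340/450 nm between 0 and 15 min, reports GPX4 activity via coupled glutathione reductase (100 nM). Enzyme 200 nM was pre-exposed to compound 30 min; 0.5 mM cumene hydroperoxide and 1 mM GSH served as substrates.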

[3] = molecular target: Luciferin 4-monooxygenase (Photinus pyralis) (UniProt P08659); assay: Primary firefly luciferase (FLuc) qHTS assay for identification of artifact compounds. (AID 1845220); note: nearly all actives have a fitted effect of over 60% in size;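 for activity change, negative = inhibition: series mostly up to about 54 µM; plate controls were DMSO vehicle for no effect and no enzyme for full effect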
In short: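 FLuc 10 nM; luciferin 10 uM; ATP 10 uM; Tris-acetate pH 7.6, Mg-acetate 10 mM; 15 min RT preincubation; 5 min reaction; luminescence.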

[4] = Primary fluorescence-based thiol-reactive (MSTI) qHTS assay for identification of artifact compounds. (AID 1845221); note: nearly all actives have a fitted effect of over 65% in size; note: potency is the fitted concentration of half-maximal effect;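 for activity change, negative = thiol reactive: series mostly up to about 54 µM; thiol-reactive compounds lower the probe fluorescence signal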
In short: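 MSTI probe at 4 uM final in 2% DMSO/PBS pH 7.4; compounds, 1 h at room temperature in dark. Fluorescence Ex/Em 525/598 nm, normalised to Acetyl-MSTI and MSTI, fitted to 4-parameter Hill.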

[5] = system: Nanoluciferase (engineered Oplophorus gracilirostris luciferase); assay: Primary Nanoluciferase (NLuc) qHTS assay for identification of artifact compounds. (AID 1845222);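 note: NLuc secreted into diluted conditioned medium of S16 cells; series mostly up to about 54 µM; 0% = DMSO and -100% = no enzyme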
In short: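 NLuc from S16 cell medium (1:55) plus test compounds, 15 min, room temperature. Luminescence after Nano-Glo (1:100) addition, 5 min.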

C=C[C@@]1(C)C=C2C(=O)C(O)=C3[C@](C)(C(=O)O)CC[C@@H]4C[C@]34[C@]2(O)C(=O)C1
inactive: Potency [1] | Potency [2] | Potency [3]
active: Potency [4] 13.1 µM

C[N+](C)(CCCCCC[N+](C)(C)C1c2ccccc2-c2ccccc21)C1c2ccccc2-c2ccccc21
inactive: Potency [1] | Potency [2]

O=P(O)(O)OC(Cn1cncn1)(Cn1cncn1)c1ccc(F)cc1F
inactive: Potency [1] | Potency [2]

CC(=O)OC[C@]12[C@H](OC(C)=O)C(=O)[C@@H]3[C@@H](O)[C@@]14O[C@@]3(C)COC(=O)c1cccnc1[C@@H](C)[C@H](C)C(=O)O[C@@H]([C@H](O)[C@@H]2OC(C)=O)[C@]4(C)O
inactive: Potency [1] | Potency [2] | Potency [3]

CCC(C)C(C(=O)OCC[N+](C)(CC)CC)c1ccccc1 (stereo not given)
inactive: Potency [1] | Potency [2]

COc1ccc(C(=O)Nc2ccccc2CCC2CCCCN2C)cc1 (stereo not given)
inactive: Potency [1] | Potency [2]

CCNC1(C(N)=O)CN(c2nc(C)nc3c(-c4ccc(Cl)cc4)c(-c4ccccc4Cl)nn23)C1
inactive: Potency [1] | Potency [2] | Potency [3] | Potency [4] | Potency [5]

O=C(Nc1cc(C(F)(F)F)cc(C(F)(F)F)c1)c1cnc(Cl)nc1C(F)(F)F
inactive: Potency [1] | Potency [2] | Potency [3] | Potency [4] | Potency [5]

C=C(C)C1CC(O)C(C)C12CC(O)C1(C)OC1C2O (stereo not given)
inactive: Potency [1] | Potency [2] | Potency [3] | Potency [4] | Potency [5]

O=C(N[C@H]1CCC[C@H](CO)C1)C1CCN(c2nc3cc(Cl)c(-c4ccc(Cl)cc4)cc3o2)CC1
inactive: Potency [1] | Potency [2] | Potency [3] | Potency [4] | Potency [5]

O=c1cc(N2CCN(c3cccc(C(F)(F)F)c3)CC2)[nH]c(=O)n1C1CCCCC1
inactive: Potency [1] | Potency [2] | Potency [3] | Potency [4] | Potency [5]

C=C(C)C(=O)O[C@H]1/C(C=O)=C\CC/C(CO)=C/[C@H]2OC(=O)C(=C)[C@@H]2[C@@H]1OC
inactive: Potency [1] | Potency [2] | Potency [3] | Potency [5]
active: Potency [4] 3.69 µM

CC(C)=CCC[C@](C)(O[C@@H]1O[C@H](CO[C@@H]2OC[C@@H](O)[C@H](O)[C@H]2O)[C@@H](O)[C@H](O)[C@H]1O)[C@H]1CC[C@]2(C)[C@@H]1[C@H](O)C[C@@H]1[C@@]3(C)CC[C@H](O[C@@H]4O[C@H](CO)[C@@H](O)[C@H](O)[C@H]4O)C(C)(C)[C@@H]3CC[C@]12C
inactive: Potency [1] | Potency [2] | Potency [3] | Potency [4] | Potency [5]

COc1ccc(CCc2nc3cc(-c4c(C)noc4C)ccc3n2CC(C)N2CCOCC2)cc1Cl (stereo not given)
inactive: Potency [1] | Potency [2] | Potency [3] | Potency [4] | Potency [5]

C[C@@H](NC(=O)[C@H](O)c1cc(F)cc(F)c1)C(=O)N[C@@H]1C(=O)N(C)c2ccccc2-c2ccccc21
inactive: Potency [1] | Potency [2] | Potency [3] | Potency [4] | Potency [5]

CC(=O)c1c(C)cc2cccc(O)c2c1O[C@@H]1O[C@H](CO)[C@@H](O)[C@H](O)[C@H]1O
inactive: Potency [1] | Potency [2] | Potency [3] | Potency [5]
active: Potency [4] 5.21 µM

Cc1nc(NC(=O)N2CCC[C@H]2C(N)=O)sc1-c1ccnc(C(C)(C)C(F)(F)F)c1
inactive: Potency [1] | Potency [2] | Potency [3] | Potency [4] | Potency [5]

C/C=C(\C)C(=O)OC1C=C(C)CC(OC(=O)c2ccc(O)cc2)C2C1(C)CCC2(O)C(C)C (stereo not given)
inactive: Potency [1] | Potency [2] | Potency [3] | Potency [4] | Potency [5]

CC(=O)O[C@H]1[C@H](O)C[C@@]2(C)C(CC[C@]3(C)C2CC=C2C4CC(C)(C)CC[C@]4(C(=O)O)CC[C@]23C)C1(C)C (stereo not given in full)
inactive: Potency [1] | Potency [2] | Potency [3] | Potency [4] | Potency [5]

C=C(C)[C@@H]1CC[C@]2(C(=O)O)CC[C@]3(C(=O)O)[C@H](CCC4[C@@]5(C)CCC(=O)C(C)(C)C5CC[C@]43C)C12 (stereo not given in full)
inactive: Potency [1] | Potency [2] | Potency [3] | Potency [4] | Potency [5]

COC1CC/C=C(\C)C(=O)Nc2cc(O)cc(c2)CC(C)CC(OC)C(O)C(C)/C=C(\C)C1OC(N)=O (stereo not given)
inactive: Potency [1] | Potency [2] | Potency [3] | Potency [4] | Potency [5]

CCC/C=C\C=C/CCc1cc(O)c([C@@H]2O[C@H](CO)[C@@H](O)[C@H](O)[C@H]2O)c(O)c1C(=O)OC
inactive: Potency [1] | Potency [2] | Potency [3] | Potency [4] | Potency [5]

COc1cc(Br)c(S(=O)(=O)Nc2ccc(Cl)c(O[C@@H]3CCN(C)C3)c2)cc1OC
inactive: Potency [1] | Potency [2] | Potency [3] | Potency [4] | Potency [5]

O=C(C1CCCCC1)N(CCN1CCN(c2ccccc2O)CC1)c1ccccn1
inactive: Potency [1] | Potency [2] | Potency [3] | Potency [4] | Potency [5]

CNCCN1CCC(c2cc(CN(C)C(=O)c3cccc(Oc4ccccc4)c3)ccn2)CC1
inactive: Potency [1] | Potency [2] | Potency [3] | Potency [4] | Potency [5]

O=C(NCC1CCN(Cc2cccc(Cl)c2)CC1)[C@@H]1CCCN(c2ncnc3c2nc2n3CCCC2)C1
inactive: Potency [1] | Potency [2] | Potency [3] | Potency [4] | Potency [5]

CCc1c[nH]c2ncnc(N3CC[C@](N)(CNC(=O)c4ccc(F)cc4F)C3)c12
inactive: Potency [1] | Potency [2] | Potency [3] | Potency [4] | Potency [5]

CC(=O)O[C@H]1CC(C)(C)CC2[C@]13CO[C@@]21CCC2[C@@]4(C)CC[C@H](O[C@@H]5OC[C@H](O[C@@H]6O[C@H](CO)[C@@H](O)[C@H](O)[C@H]6O[C@@H]6OC[C@@H](O[C@@H]7O[C@H](CO)[C@@H](O)[C@H](O)[C@H]7O)[C@H](O)[C@H]6O)[C@H](O)[C@H]5O[C@@H]5O[C@H](CO)[C@@H](O)[C@H](O)[C@H]5O)[C@@](C)(CO)C4CC[C@@]2(C)[C@]1(C)C[C@H]3O (stereo not given in full)
inactive: activity, negative = inhibition [1] 2.15% [at 9.52 µM] | activity change, negative = inhibition [2] 4.48% [at 9.73 µM] | activity change, negative = inhibition [3] 3.87% [at 11.6 µM] | activity change, negative = thiol reactive [4] 133% [at 11.5 µM] | activity, negative = inhibition [5] 2.8% [at 11.6 µM]

C=CC(=O)N1CCCN(c2cc(NCCC(=O)O)nc(-c3ccccn3)n2)CC1
inactive: Potency [1] | Potency [2] | Potency [3] | Potency [4] | Potency [5]

COCC(=O)NC/C=C/c1ccc2ncnc(Nc3ccc(Oc4ccc(C)nc4)c(C)c3)c2c1
inactive: Potency [1] | Potency [2] | Potency [3] | Potency [4] | Potency [5]

Cc1nc(-c2cn3c(n2)-c2ccc(-c4cnn(C(C)(C)C(N)=O)c4)cc2OCC3)n(C(C)C)n1
active: Potency [2] 14.3 µM and 20.2 µM
inactive: Potency [1] | Potency [3] | Potency [4] | Potency [5]

CC(=O)O[C@H]1C[C@H](OC(C)=O)[C@]2(C)[C@H](CC[C@@]34O[C@@H]3C3=C(C)C(=O)O[C@@H]3C[C@H]42)C1(C)C
inactive: Potency [1] | Potency [2] | Potency [3] | Potency [4] | Potency [5]

C=C1C(=O)O[C@@H]2C[C@@]3(C)CCCC(=C)[C@]3(O)C[C@H]12
inactive: Potency [1] | Potency [2] | Potency [3] | Potency [4] | Potency [5]

CN(C)C(=O)C(=O)c1cn(C)c2cc(Cl)c(C(=O)N3CCC(Cc4ccc(F)cc4)CC3)cc12
inactive: Potency [1] | Potency [2] | Potency [3] | Potency [4] | Potency [5]

C/C=C(\C)C(=O)OC1C(C)C2(O)C(C=C(CO)CC3(O)C(=O)C(C)=CC32)C2C(C)(C)C12OC(C)=O (stereo not given)
inactive: Potency [1] | Potency [2] | Potency [3] | Potency [4] | Potency [5]

COc1ccc(C#Cc2ccc(C(=O)N3CCC[C@@H](CO)C3)cc2)cc1
inactive: Potency [1] | Potency [2] | Potency [3] | Potency [4] | Potency [5]

CCN(CC)CCCS(=O)(=O)N[C@H](CCc1ccccc1)c1nc(Cc2ccc(Br)cc2)no1
inactive: Potency [1] | Potency [2] | Potency [3] | Potency [4] | Potency [5]

O=S(=O)(c1ccc(Cl)cc1)N1CCN(c2ccnc3cc(Cl)ccc23)CC1
inactive: Potency [1] | Potency [2] | Potency [3] | Potency [4] | Potency [5]

C[C@@H]1O[C@@H](O[C@H]2CC[C@@]3(C)C(CC[C@]4(C)C3CC=C3[C@@H]5CC(C)(C)CC[C@]5(C(=O)O[C@@H]5O[C@H](CO)[C@@H](O)[C@H](O)[C@H]5O)CC[C@]34C)[C@]2(C)CO)[C@H](O)[C@H](O[C@@H]2O[C@H](CO)[C@@H](O)[C@H](O)[C@H]2O)[C@H]1O (stereo not given in full)
inactive: Potency [1] | Potency [2] | outcome [3] inactive [at 11.6 µM] | activity change, negative = thiol reactive [4] 278% [at 11.5 µM] | activity, negative = inhibition [5] 2.95% [at 11.6 µM]

CC(C)=CCC/C(C)=C/COCC1OC(n2ccc(=O)[nH]c2=O)C(O)C1O (stereo not given)
inactive: Potency [1] | Potency [2] | Potency [3] | Potency [4] | Potency [5]

CO[C@@H]1CC(OC2CCC3(C)C(CCC45CCC(C6=CC(=O)OC6)C(C)(CCC43)C5=O)C2)O[C@H](C)[C@@H]1O[C@@H]1O[C@H](CO[C@@H]2O[C@H](CO)[C@@H](O)[C@H](O)[C@H]2O)[C@@H](O)[C@H](O)[C@H]1O (stereo not given in full)
inactive: Potency [1] | Potency [2] | activity change, negative = inhibition [3] -4.2% [at 11.6 µM] | activity change, negative = thiol reactive [4] -1.23% [at 11.5 µM] | activity, negative = inhibition [5] -1.95% [at 11.6 µM]
